Only some compounds are listed: those with a hit (about 19% of all), similar ones and a draw of the others.
HT1080NT lethal = kills 2HG-producing HT-1080-NT fibrosarcoma cells. Potency, µM (highest dose often 46.1 µM), usual class: cytotoxic. 1.6% of 360,000 active. AID 686970. HT-1080-NT fibrosarcoma viability, CellTiter-Glo ATP luminescence, 48 h;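 further: NT is the 2HG producing partner of a matched IDH1 knockdown line; nearly all actives have a fitted effect of over 55% in size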
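Fibrosarcoma NT cells, 750 per well in 5% FBS RPMI, were exposed to compound for 48 hours. Viability: CellTiter-Glo luminescence.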
HT1080 IDH1KD tx = HT-1080 IDH1 knockdown cell toxicity (counter line) | HT-1080 IDH1 knockdown viability, ATP luminescence, 48 h | Potency, µM (doses to about 46.1 µM), most hits filed as cytotoxic | 2% of 360,000 active | AID 686971
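Viability of IDH1-knockdown HT-1080 fibrosarcoma cells was assessed by CellTiter-Glo after 48 h at 37 °C with titrated compound; concentration-effect curves were classified by fit quality and response size.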
TDP1 cell CPT = growth inhibition of DT40 Tdp1-/-;hTDP1 cells with camptothecin (screen for TDP1 inhibitors). AID 686979. chicken DT40 Tdp1-/-;hTDP1 cells + 20 nM CPT, ATP luminescence, 48 h. Potency, µM (doses to about 46.2 µM), most hits filed as inhibitors. 12% of 420,000 active; further: nearly all actives have a fitted effect of over 55% in size
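Cell growth measured by CellTiter-Glo luminescence after a minimum 48 h, 37 C compound exposure with 20 nM CPT in Tdp1-knockout DT40 cells stably expressing hTDP1, seeded 400/well; qHTS titration format.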
KB-3-1 cytotox = kills parental KB-3-1 adenocarcinoma cells; KB-3-1 viability, CellTiter-Glo ATP luminescence, 72 h; Potency, µM (titrated, usually from 46.1 µM), hits mostly cytotoxic; 1.4% of 400,000 active; further: nearly all actives have a fitted effect of over 60% in size
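Cytotoxicity measured as CellTiter-Glo luminescence after 72 h at 37 C. Compound titrations were pinned onto drug-naive KB-3-1 parental adenocarcinoma cells grown in DMEM with 10% FBS, and normalized data fitted to concentration-response curves.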
DT40 TDP1 no CPT = qHTS for Inhibitors of human tyrosyl-DNA phosphodiesterase 1 (TDP1): qHTS in cells in absence of CPT | DT40 Tdp1-/- hTDP1 cells, no CPT, ATP luminescence, 48 h | Potency, µM (highest dose often 46.2 µM), most hits filed as inhibitors | 15% of 420,000 active; further: nearly all actives have a fitted effect of over 55% in size
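Luminescent ATP content (CellTiter-Glo) served as the growth readout. Knockout chicken DT40 cells expressing human TDP1 were exposed to compounds without camptothecin for a minimum 48 hr at 37 °C.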
KB-V1 cytotox = KB-V1 MDR subline cytotoxicity; Potency, µM (series often up to 46.1 µM), actives largely listed as cytotoxic; 3.4% of 400,000 active; KB-V1 MDR cells viability, CellTiter-Glo, 72 h; further: nearly all actives have a fitted effect of over 60% in size
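Cells of the MDR subline KB-V1 are plated, dosed with compound at multiple concentrations, and incubated 72 h at 37 degrees C; CellTiter-Glo is then added and luminescence read after 10 min.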
Numbers stand for hits; – = inactive; ? = inconclusive; · = not tested or not shown; ! = a repeat was not active; [ ] = dose if it differs, or a comment. The call rests on the fitted dose curve; in most records, active means well fitted curve in the direction sought with a large enough effect; inconclusive means small, poorly fitted or top-dose-only effect, or another doubt; inactive means no such curve, though single readings can be large; an effect the other way counts as inactive or inconclusive.

SMILES	HT1080NT lethal	HT1080 IDH1KD tx	TDP1 cell CPT	KB-3-1 cytotox	DT40 TDP1 no CPT	KB-V1 cytotox
CC(Cc1ccccc1)N(C)CC1C(=O)C2CCC1C2 (stereo not given)	–	–	?	–	–	–
O=S(=O)(c1ccc(Cl)cc1)N1Cc2cc(Br)ccc2-n2nncc2C1	–	–	21µM	–	23µM	?
COc1ccc(C(=O)c2nc3ccccc3n2C(C)C)cc1	–	–	–	–	–	–
COc1ccc(C2CN(C)CC2C(=O)c2ccc(F)cc2)cc1Cl (stereo not given)	–	–	–	–	21µM	–
Brc1ccc2c(c1)CN(CC1CCCCC1)Cc1cnnn1-2	–	–	?	–	?	18µM
Cc1ccc(O)c(C(=O)c2cc(C(=O)NCc3ccccc3)c(=O)n(Cc3ccccc3)c2)c1	–	–	7.31µM	–	11.6µM	–
Cc1ccc2nc(N)[nH]c(=O)c2c1Sc1ccncc1	·	·	?	·	0.38µM	·
O=C1NC2NC(=O)N([N+](=O)[O-])C2N1 (stereo not given)	–	–	–	–	–	–
Cc1oc(-c2ccccc2F)nc1CS(=O)(=O)CC(=O)N1CCN(c2cccc(C(F)(F)F)c2)CC1	·	·	?	–	?	–
CN(CC(=O)Nc1cccc(F)c1)CC(=O)Nc1cccc(S(=O)(=O)N(C)c2ccccc2)c1	–	–	23µM	–	23µM	?
O=c1c2ccccc2nc(C[n+]2ccccc2)n1-c1cccc(C(F)(F)F)c1	–	–	–	–	–	–
COc1ccc(C2C(C#N)=C(N)Oc3n[nH]c(C)c32)cc1Cn1cc([N+](=O)[O-])cn1 (stereo not given)	–	–	?	–	?	–
CC(C)c1ccc2[nH]c(O)c(N=NC(=O)c3cccc(S(=O)(=O)Nc4ccc(Cl)cc4)c3)c2c1	?	–	11.6µM	–	10.3µM	–
COc1ccc(CN2CCc3nc(N4CCN(c5ccc(F)cc5)CC4)ncc3C2)c(OC)c1OC	·	·	5.8µM	–	4.6µM	?
Cc1ccccc1S(=O)(=O)N1C[C@H]2[C@H]3C(=O)N(C4CCCCC4)C(=O)[C@H]3CC(=O)[C@H]2[C@@H]1c1ccc(Cl)cc1	–	–	?	–	?	–
C#CCN(C)C(C)Cc1ccccc1 (stereo not given)	–	–	?	?	3.66µM	–
CCCCC[C@@H]1CCCCC[C@@H](O)C[C@@H](O)[C@@H](O)/C=C/C(=O)O1	–	–	?	–	–	–
CS(=O)c1ccc(-c2nc(-c3ccc(F)cc3)c(-c3ccncc3)[nH]2)cc1 (stereo not given)	·	·	30µM!	·	15µM	·
NCC(N)C(=O)c1ccccc1 (stereo not given)	·	·	–	·	–	·
Cc1ccccc1CN1Cc2cnnn2-c2ccccc2C1C#N (stereo not given)	8.2µM	6.5µM	2.6µM	?	2.1µM	?
CCCCn1c(O)c(C(C)=Nc2ccc(C(=O)O)cc2)c(=O)[nH]c1=O	–	–	–	–	–	–
O=c1[nH]c(=O)n(-c2ccc(Br)cc2)c(O)c1C=NCCN1CCCCC1	–	–	–	–	–	–
Cc1ccc(N2CC(C(=O)Nc3cc(S(=O)(=O)N4CCCCC4)ccc3C)CC2=O)cc1 (stereo not given)	–	–	?	–	5.8µM	–
CCCCC[C@@H](/C=C/C=C\CCCCCCCC(=O)O)OO	·	·	–[0.628 µM]	·	–[0.628 µM]	·
CCCCn1c(O)c(C(C)=NC(C)c2ccccc2)c(=O)[nH]c1=O (stereo not given)	–	–	?	–	?	?
SMILES	HT1080NT lethal	HT1080 IDH1KD tx	TDP1 cell CPT	KB-3-1 cytotox	DT40 TDP1 no CPT	KB-V1 cytotox
CC(C)(C#CC(=O)O)OOC(c1ccccc1)(c1ccccc1)c1ccccc1	–	–	–	–	–	–
CCOC(=O)[C@]12Cc3cc(C)ccc3[C@H]1N(CCC(=O)OC)C(=O)c1cc(OC)ccc12	23µM	18µM	10µM	18µM	8.2µM	21µM
CCCCn1c(O)c(C(CC)=NC(C)c2ccccc2)c(=O)[nH]c1=O (stereo not given)	?	?	?	–	25.9µM	–
Cc1cccc(Cc2cnc[nH]2)c1C	·	·	–	·	–	·
CCOC(=O)[C@]12Cc3c(cc(OC)c(OC)c3OC)[C@H]1N(C(C)C)C(=O)c1ccccc12	?	6.51µM	23.1µM	13µM	14.6µM	8.2µM
CCc1ccc(N2C(=O)NC(=O)/C(=C/c3cccn3CCOc3ccc(C)cc3)C2=O)cc1	–	–	25.9µM	–	?	–
COc1ccc(CN2C(=O)NC(=O)/C(=C\c3cc(OC)c(OC)c(OC)c3)C2=O)cc1	–	–	18.4µM	–	?	–
C/C=C(\C)C(=O)N[C@@H](c1ccccc1)[C@@H](O)C(=O)O[C@H]1C[C@@]2(O)[C@@H](OC(=O)c3ccccc3)C3[C@](C)(C(=O)[C@H](O)C(=C1C)C2(C)C)[C@@H](O)C[C@H]1OC[C@@]31OC(C)=O (stereo not given in full)	0.0411µM	0.0058µM	0.0461µM	?	0.164µM	–
COc1ccc(CN2C(=O)NC(=O)/C(=C/c3ccc([N+](=O)[O-])s3)C2=O)cc1	–	–	10.3µM	–	4.61µM	–
Cc1c(C=O)c2ccccc2n1Cc1ccccc1F	–	–	–	?	–	?
O=Cc1cn(Cc2c(F)cccc2Cl)c2ccccc12	–	–	?	?	?	16µM
COc1ccccc1CNCC(=O)Nc1cc(S(=O)(=O)N2CCCCC2)ccc1C	–	–	?	–	?	–
CCOC(=O)[C@]12Cc3cc(C)ccc3[C@H]1N(Cc1ccccc1)C(=O)c1ccccc12	–	–	10µM	?	14.6µM	?
CC(C)C[C@H](NC(=O)[C@H](Cc1ccccc1)NC(=O)CNC(=O)[C@H](CO)NC(=O)[C@@H](N)Cc1ccc(O)cc1)C(=O)N[C@H](C(=O)O)[C@H](C)O	·	·	–[4.12 µM]	·	–[4.12 µM]	·
Cc1sc2ncnc(N3CCC(C(=O)Nc4ccc(C#N)c(Cl)c4)CC3)c2c1C	?	?	18µM	–	?	–
O=C1C(Cl)=CC(=Nc2ccc(O)cc2)C=C1Cl	–[9.24 µM]	–	1.3µM	?	2.6µM	–
CCOc1ccc(NCc2cccn2-c2nnc(N3CCC(C(=O)NC(C)c4ccccc4)CC3)s2)cc1 (stereo not given)	·	·	21µM	·	8.2µM	·
O=C1NC(=O)N(Cc2ccc(F)cc2)C(=O)/C1=C\c1ccc([N+](=O)[O-])s1	–	–	13µM	–	8.2µM	–
CC1(C)C(=O)C=C[C@]2(C)[C@H]3CC[C@@]4(C)[C@H](c5ccoc5)OC(=O)[C@H]5O[C@]54[C@]3(C)[C@H](O)C[C@@H]12	–	–	–	?	–	?
N#Cc1ccc(CN2Cc3ccccc3-n3nncc3C2)cc1	–	–	?	–	?	–
CC(=O)C1=C(O)[C@@H]2[C@@H]3c4c[nH]c5cccc(c45)C[C@@H]3C(C)(C)N2C1=O	·	·	6.68µM	·	4.22µM	·
CCOC(=O)c1c(C)c(C(=O)Nc2cc(OC)ccc2OC)c(C)n1CC	7.08µM	7.08µM	6.51µM	–	18.4µM	–
CCSc1cc(C2C(C#N)=C(N)Oc3n[nH]c(C)c32)c(C)o1 (stereo not given)	?	?	?	?	16.4µM	?

From PubChem BioAssay
